# Test results: article PMC7862700, “An all-to-all approach to the identification of sequence-specific readers for epigenetic DNA modifications on cytosine”
# Assays:
# Test in all cases: DAPPL (digital affinity profiling via proximity ligation, sequencing); 10 mM Tris-HCl pH 7.5, 50 mM NaCl, 1 mM DTT, 4% glycerol, room temperature, 30 min; GST-TFs on glutathione beads, 16-mer random dsDNA library, 0.1% formaldehyde crosslink after washing; high values mean tight binding
# [1] = target: T1, FLI1 (Homo sapiens, UniProt Q01543 1-452); details: protein: recombinant; tags: N-terminal GST; dsDNA, one strand shown
# T1 sequence: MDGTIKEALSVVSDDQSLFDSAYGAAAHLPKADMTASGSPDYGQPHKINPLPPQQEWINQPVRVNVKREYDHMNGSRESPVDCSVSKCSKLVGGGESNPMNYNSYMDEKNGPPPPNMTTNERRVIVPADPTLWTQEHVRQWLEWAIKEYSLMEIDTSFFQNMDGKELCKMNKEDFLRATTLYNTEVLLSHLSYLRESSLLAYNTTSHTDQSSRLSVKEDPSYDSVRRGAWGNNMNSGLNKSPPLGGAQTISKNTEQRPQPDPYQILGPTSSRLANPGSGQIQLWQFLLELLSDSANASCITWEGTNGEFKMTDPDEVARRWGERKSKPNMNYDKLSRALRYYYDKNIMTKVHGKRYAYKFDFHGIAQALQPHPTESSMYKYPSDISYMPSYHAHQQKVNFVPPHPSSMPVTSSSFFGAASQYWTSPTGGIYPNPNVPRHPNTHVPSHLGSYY
# Summary of the method: (§1)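 Human transcription factors carrying a GST fusion were produced in yeast, bound to glutathione beads, tagged with DNA barcodes and pooled together with a tag-only sample. Each pool was held with 200 nmole of a random double-stranded 16-mer DNA library in Tris/NaCl/DTT/glycerol buffer for 30 min at room temperature, then washed, crosslinked in 0.1% formaldehyde, proximity-ligated with BsaI/T4 ligase (1 h, 37 °C), PCR-amplified and sequenced on an Illumina NextSeq500. Binding signal is the read frequency of each hexamer for a given factor divided by its frequency in the tag-only sample.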
# [2] = target: T2, ELK1 (Homo sapiens, UniProt P19419 1-428); details: protein: recombinant; tags: N-terminal GST; dsDNA, one strand shown
# T2 sequence: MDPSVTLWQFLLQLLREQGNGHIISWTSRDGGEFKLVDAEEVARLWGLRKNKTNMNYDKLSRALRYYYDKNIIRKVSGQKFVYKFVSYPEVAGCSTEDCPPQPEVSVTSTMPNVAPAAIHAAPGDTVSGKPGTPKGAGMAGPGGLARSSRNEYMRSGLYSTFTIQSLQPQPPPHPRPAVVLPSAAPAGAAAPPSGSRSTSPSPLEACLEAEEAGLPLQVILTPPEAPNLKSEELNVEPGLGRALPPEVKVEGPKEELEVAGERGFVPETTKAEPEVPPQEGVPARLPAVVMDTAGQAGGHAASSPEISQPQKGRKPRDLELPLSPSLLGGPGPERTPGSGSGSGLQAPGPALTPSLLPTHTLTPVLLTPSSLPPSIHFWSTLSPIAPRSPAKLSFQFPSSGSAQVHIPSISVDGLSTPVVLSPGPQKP
# Summary of the method: as §1
# [3] = target: T3, GABPA (Homo sapiens, UniProt Q06546 1-454); details: protein: recombinant; tags: N-terminal GST; dsDNA, one strand shown
# T3 sequence: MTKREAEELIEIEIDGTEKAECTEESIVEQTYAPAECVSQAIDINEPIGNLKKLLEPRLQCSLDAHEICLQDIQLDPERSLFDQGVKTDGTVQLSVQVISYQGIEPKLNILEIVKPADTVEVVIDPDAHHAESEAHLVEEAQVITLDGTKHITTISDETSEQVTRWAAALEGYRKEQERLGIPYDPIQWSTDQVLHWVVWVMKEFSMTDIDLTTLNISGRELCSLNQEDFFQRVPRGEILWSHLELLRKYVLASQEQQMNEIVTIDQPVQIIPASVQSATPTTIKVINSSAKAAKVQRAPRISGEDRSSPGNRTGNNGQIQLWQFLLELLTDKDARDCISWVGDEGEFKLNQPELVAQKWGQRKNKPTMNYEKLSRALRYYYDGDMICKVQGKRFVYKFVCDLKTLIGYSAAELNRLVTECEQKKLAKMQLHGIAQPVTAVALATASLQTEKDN
# Summary of the method: as §1
# [4] = target: T4, ERG (Homo sapiens, UniProt P11308 1-479); details: protein: recombinant; tags: N-terminal GST; dsDNA, one strand shown
# T4 sequence: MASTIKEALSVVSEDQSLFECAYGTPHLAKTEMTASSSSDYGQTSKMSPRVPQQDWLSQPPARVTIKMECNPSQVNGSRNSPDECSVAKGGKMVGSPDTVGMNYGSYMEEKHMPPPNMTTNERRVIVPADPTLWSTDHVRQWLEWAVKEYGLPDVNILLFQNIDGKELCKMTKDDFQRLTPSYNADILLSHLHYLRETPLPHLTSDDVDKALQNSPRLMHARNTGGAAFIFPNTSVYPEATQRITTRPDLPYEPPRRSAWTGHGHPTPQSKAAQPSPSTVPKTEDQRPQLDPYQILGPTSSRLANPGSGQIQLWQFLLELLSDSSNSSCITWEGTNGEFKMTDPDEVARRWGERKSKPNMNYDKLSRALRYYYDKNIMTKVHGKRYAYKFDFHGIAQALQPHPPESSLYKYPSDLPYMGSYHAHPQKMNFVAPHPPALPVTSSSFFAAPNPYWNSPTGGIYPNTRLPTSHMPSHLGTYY
# Summary of the method: as §1
# [5] = target: ELF1 (Homo sapiens, UniProt P32519 1-619); details: protein: recombinant; tags: N-terminal GST; dsDNA, one strand shown
# Summary of the method: as §1
# [6] = target: T5, EHF (Homo sapiens, UniProt Q9NZC4 1-300); details: protein: recombinant; tags: N-terminal GST; dsDNA, one strand shown
# T5 sequence: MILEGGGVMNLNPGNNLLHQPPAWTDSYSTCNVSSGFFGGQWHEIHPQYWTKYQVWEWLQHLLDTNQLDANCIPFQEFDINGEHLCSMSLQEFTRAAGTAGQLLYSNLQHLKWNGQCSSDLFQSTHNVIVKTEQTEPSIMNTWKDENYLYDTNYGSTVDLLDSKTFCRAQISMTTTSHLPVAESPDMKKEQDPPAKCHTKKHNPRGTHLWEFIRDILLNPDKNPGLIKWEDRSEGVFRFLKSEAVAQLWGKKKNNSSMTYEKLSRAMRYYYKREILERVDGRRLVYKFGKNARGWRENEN
# Summary of the method: as §1
# [7] = target: SPI1 (Homo sapiens, UniProt P17947 1-270); details: protein: recombinant; tags: N-terminal GST; dsDNA, one strand shown
# Summary of the method: as §1
# [8] = target: SPIB (Homo sapiens, UniProt Q01892 1-262); details: protein: recombinant; tags: N-terminal GST; dsDNA, one strand shown
# Summary of the method: as §1
# [9] = target: T6, ELK3 (Homo sapiens, UniProt P41970 1-407); details: protein: recombinant; tags: N-terminal GST; dsDNA, one strand shown
# T6 sequence: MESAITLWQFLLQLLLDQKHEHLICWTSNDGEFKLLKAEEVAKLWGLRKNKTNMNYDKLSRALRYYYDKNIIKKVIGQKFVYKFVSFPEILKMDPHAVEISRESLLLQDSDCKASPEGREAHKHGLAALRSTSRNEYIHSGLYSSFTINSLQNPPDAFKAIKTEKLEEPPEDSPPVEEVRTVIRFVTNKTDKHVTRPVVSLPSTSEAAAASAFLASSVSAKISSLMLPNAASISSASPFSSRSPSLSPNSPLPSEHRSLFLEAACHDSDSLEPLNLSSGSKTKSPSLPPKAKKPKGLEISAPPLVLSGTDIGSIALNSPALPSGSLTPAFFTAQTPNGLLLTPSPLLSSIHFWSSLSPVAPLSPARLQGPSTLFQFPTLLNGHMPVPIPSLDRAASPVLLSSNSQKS
# Summary of the method: as §1
# [10] = target: T7, FEV (Homo sapiens, UniProt Q99581 1-238); details: protein: recombinant; tags: N-terminal GST; dsDNA, one strand shown
# T7 sequence: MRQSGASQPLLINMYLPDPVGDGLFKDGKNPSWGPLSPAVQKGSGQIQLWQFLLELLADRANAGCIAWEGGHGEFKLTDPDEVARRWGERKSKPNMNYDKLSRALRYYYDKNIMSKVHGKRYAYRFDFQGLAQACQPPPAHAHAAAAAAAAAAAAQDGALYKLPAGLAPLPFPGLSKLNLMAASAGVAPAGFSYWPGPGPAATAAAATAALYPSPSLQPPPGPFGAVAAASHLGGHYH
# Summary of the method: as §1
# [11] = target: ETV5 (Homo sapiens, UniProt P41161 1-510); details: protein: recombinant; tags: N-terminal GST; dsDNA, one strand shown
# Summary of the method: as §1
# [12] = target: HSF1 (Homo sapiens, UniProt Q00613 1-529); details: protein: recombinant; tags: N-terminal GST; chain copies: 3; dsDNA, one strand shown
# Summary of the method: as §1
# [13] = target: T8, SPIC (Homo sapiens, UniProt Q8N5J4 1-248); details: protein: recombinant; tags: N-terminal GST; dsDNA, one strand shown
# T8 sequence: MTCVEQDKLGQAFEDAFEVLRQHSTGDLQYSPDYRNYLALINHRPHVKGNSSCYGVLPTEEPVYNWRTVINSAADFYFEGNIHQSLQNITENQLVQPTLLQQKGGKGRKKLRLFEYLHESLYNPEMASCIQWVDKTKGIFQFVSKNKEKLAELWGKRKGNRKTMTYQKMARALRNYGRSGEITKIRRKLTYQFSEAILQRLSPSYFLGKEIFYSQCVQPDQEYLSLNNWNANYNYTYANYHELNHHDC
# Summary of the method: as §1
# [14] = target: ELF4 (Homo sapiens, UniProt Q99607 1-663); details: protein: recombinant; tags: N-terminal GST; dsDNA, one strand shown
# Summary of the method: as §1
# [15] = target: T9, ELK4 (Homo sapiens, UniProt P28324-2 1-405); details: protein: recombinant; tags: N-terminal GST; dsDNA, one strand shown
# T9 sequence: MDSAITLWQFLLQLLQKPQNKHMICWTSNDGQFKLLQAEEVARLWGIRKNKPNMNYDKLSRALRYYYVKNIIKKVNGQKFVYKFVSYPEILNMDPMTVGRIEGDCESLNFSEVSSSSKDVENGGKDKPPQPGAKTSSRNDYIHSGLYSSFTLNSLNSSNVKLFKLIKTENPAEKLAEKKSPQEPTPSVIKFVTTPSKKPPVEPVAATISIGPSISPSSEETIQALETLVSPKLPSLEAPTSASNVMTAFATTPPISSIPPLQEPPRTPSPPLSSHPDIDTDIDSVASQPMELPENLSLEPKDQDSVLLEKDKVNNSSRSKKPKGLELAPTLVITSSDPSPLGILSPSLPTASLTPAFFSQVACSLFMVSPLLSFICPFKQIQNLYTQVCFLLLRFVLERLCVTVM
# Summary of the method: as §1
# [16] = target: T10, ETV2 (Homo sapiens, UniProt O00321 1-342); details: protein: recombinant; tags: N-terminal GST; dsDNA, one strand shown
# T10 sequence: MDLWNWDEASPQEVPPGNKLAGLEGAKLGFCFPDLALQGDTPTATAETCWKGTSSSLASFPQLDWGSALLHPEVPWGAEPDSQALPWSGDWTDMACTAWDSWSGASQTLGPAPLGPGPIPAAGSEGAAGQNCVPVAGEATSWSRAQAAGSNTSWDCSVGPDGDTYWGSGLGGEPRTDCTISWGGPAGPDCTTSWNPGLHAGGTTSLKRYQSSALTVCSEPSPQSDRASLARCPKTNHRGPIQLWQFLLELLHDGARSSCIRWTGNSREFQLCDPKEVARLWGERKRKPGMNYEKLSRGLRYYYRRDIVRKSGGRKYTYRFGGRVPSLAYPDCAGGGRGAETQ
# Summary of the method: as §1
# [17] = target: T11, ELF3 (Homo sapiens, UniProt P78545 1-371); details: protein: recombinant; tags: N-terminal GST; dsDNA, one strand shown
# T11 sequence: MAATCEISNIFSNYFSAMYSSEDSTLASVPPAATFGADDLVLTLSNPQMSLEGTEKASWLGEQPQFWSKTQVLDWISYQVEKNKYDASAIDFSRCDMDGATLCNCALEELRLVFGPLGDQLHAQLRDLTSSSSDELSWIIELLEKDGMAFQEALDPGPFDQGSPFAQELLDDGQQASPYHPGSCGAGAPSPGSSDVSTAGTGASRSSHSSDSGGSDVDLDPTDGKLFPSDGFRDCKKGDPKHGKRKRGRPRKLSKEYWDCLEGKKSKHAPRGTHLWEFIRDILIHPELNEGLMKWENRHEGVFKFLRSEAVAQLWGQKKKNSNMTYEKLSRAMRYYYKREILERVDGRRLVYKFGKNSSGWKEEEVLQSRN
# Summary of the method: as §1
# [18] = target: CRX (Homo sapiens, UniProt O43186 1-299); details: protein: recombinant; tags: N-terminal GST; dsDNA, one strand shown
# Summary of the method: as §1
# [19] = target: ETV1 (Homo sapiens, UniProt P50549 1-477); details: protein: recombinant; tags: N-terminal GST; dsDNA, one strand shown
# Summary of the method: as §1
# ELF1, sequence (P32519 whole entry): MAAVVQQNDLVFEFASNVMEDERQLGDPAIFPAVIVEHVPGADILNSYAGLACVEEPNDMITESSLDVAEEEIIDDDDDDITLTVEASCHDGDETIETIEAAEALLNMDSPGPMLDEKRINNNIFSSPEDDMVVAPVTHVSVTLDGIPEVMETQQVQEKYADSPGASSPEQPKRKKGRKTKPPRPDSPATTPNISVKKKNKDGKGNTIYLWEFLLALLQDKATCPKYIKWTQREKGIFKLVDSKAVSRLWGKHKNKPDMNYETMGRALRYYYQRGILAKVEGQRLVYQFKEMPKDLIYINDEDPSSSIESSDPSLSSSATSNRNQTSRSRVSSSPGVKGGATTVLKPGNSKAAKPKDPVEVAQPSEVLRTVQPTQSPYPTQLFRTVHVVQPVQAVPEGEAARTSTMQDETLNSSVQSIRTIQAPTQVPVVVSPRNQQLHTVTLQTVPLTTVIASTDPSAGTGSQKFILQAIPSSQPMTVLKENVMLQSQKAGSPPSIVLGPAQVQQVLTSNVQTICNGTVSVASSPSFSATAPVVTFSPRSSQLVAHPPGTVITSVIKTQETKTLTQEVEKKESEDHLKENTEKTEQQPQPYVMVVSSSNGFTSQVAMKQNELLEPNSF
# CRX, sequence (O43186 whole entry): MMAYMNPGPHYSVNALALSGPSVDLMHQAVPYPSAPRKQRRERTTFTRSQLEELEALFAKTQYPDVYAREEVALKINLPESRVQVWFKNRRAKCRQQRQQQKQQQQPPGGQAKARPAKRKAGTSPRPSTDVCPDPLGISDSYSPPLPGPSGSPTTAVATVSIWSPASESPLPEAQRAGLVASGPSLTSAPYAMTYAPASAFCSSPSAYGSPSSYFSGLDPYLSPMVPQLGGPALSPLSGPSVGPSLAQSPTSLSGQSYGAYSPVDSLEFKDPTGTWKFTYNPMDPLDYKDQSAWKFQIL
# HSF1, sequence (Q00613 whole entry): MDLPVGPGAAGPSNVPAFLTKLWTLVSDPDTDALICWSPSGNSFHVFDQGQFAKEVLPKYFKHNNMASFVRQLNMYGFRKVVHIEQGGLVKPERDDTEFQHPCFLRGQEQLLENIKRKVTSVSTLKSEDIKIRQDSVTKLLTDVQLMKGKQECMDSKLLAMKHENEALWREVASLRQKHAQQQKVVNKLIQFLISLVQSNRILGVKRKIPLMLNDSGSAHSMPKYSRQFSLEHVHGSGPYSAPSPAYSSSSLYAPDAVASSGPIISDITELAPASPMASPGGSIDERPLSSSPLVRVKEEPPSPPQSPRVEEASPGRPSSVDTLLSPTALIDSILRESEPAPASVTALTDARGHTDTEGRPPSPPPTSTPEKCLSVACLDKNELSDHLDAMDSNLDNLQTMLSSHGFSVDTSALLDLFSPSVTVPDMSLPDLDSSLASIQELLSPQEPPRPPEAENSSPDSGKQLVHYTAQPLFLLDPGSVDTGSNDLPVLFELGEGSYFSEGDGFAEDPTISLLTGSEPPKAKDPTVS
# ELF4, sequence (Q99607 whole entry): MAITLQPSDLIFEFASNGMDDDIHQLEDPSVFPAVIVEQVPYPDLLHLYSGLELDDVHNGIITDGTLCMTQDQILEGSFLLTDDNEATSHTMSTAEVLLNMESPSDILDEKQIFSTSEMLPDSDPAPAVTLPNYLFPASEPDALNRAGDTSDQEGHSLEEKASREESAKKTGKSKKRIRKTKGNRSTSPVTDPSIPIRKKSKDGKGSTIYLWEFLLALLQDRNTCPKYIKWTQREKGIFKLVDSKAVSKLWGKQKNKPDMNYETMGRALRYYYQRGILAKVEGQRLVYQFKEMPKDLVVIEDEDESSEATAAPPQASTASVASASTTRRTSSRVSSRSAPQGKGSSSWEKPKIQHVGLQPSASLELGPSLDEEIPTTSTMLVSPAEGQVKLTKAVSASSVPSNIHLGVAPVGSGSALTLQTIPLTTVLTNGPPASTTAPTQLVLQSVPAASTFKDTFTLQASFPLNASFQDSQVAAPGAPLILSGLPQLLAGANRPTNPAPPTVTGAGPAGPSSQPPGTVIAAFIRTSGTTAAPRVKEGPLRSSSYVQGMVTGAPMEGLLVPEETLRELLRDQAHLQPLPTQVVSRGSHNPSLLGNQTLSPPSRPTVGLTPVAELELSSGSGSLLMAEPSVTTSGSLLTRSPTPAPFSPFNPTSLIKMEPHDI
# SPIB, sequence (Q01892 whole entry): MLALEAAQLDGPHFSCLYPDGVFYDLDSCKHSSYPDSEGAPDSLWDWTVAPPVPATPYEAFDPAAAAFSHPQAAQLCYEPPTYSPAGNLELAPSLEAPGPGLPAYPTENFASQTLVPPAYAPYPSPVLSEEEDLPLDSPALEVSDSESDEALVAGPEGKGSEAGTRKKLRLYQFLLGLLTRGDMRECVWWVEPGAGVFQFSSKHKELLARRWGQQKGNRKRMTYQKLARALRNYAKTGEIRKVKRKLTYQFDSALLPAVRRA
# ETV1, sequence (P50549 whole entry): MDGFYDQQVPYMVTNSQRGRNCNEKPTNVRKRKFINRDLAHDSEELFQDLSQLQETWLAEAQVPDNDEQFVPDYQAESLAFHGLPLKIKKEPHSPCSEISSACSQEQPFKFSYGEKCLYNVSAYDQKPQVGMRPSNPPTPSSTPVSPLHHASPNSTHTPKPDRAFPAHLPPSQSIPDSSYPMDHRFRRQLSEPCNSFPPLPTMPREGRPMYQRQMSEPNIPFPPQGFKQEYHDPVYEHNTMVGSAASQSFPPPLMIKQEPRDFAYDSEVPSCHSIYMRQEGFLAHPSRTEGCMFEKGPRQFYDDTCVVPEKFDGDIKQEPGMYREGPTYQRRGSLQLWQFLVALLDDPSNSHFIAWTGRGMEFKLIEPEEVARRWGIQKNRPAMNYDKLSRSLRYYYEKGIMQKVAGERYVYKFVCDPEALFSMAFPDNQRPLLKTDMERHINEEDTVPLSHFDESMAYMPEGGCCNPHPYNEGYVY
# ETV5, sequence (P41161 whole entry): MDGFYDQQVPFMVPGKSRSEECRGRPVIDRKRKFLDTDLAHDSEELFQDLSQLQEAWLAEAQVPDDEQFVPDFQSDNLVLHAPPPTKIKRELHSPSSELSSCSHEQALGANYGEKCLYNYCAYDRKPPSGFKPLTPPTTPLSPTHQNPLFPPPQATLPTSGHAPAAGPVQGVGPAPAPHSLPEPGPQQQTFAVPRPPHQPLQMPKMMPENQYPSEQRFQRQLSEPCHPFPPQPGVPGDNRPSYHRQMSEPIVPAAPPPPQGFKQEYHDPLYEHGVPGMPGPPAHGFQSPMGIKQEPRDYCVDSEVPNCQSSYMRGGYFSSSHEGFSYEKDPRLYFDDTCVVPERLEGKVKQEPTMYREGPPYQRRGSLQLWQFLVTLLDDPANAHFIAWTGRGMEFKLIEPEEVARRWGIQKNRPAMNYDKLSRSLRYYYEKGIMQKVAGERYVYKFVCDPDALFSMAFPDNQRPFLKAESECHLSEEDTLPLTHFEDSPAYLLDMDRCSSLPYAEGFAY
sequence,measurement,setting,value
GTATTC,binding signal,[1],"1.33 fold enrichment (6-mer frequency, TF over GST control)"
same,binding signal,[2],"1.17 fold enrichment (6-mer frequency, TF over GST control)"
same,binding signal,[3],"1.26 fold enrichment (6-mer frequency, TF over GST control)"
same,binding signal,[4],"1.19 fold enrichment (6-mer frequency, TF over GST control)"
same,binding signal,[5],"1.22 fold enrichment (6-mer frequency, TF over GST control)"
same,binding signal,[6],"1.27 fold enrichment (6-mer frequency, TF over GST control)"
same,binding signal,[7],"1.31 fold enrichment (6-mer frequency, TF over GST control)"
same,binding signal,[8],"1.25 fold enrichment (6-mer frequency, TF over GST control)"
same,binding signal,[9],"1.3 fold enrichment (6-mer frequency, TF over GST control)"
same,binding signal,[10],"1.18 fold enrichment (6-mer frequency, TF over GST control)"
same,binding signal,[11],"1.32 fold enrichment (6-mer frequency, TF over GST control)"
same,binding signal,[12],"1.31 fold enrichment (6-mer frequency, TF over GST control)"
same,binding signal,[13],"1.33 fold enrichment (6-mer frequency, TF over GST control)"
same,binding signal,[14],"1.27 fold enrichment (6-mer frequency, TF over GST control)"
same,binding signal,[15],"1.16 fold enrichment (6-mer frequency, TF over GST control)"
same,binding signal,[16],"1.27 fold enrichment (6-mer frequency, TF over GST control)"
same,binding signal,[17],"1.31 fold enrichment (6-mer frequency, TF over GST control)"
same,binding signal,[18],"1.13 fold enrichment (6-mer frequency, TF over GST control)"
same,binding signal,[19],"1.22 fold enrichment (6-mer frequency, TF over GST control)"
